The whole screen tested about 5,500 compounds, of which about 2,000 (36%) were called active. Inconclusive results (about 18%) are left out. No stated cut-off is given here; in the data, active means normalized growth mostly below about 0.91 (no sharp cut-off); inconclusive means no clear call, values can overlap the other calls; inactive means mostly above about 0.92. The list shows a part of the results.
Assay: chemical genetic growth profiling, strain panel (AID 1159580);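 further: tested at 20 µM; growth read once vehicle control cultures reached saturation at 30 °C; 1 = growth at the plate median or of vehicle wells; lower values mean less growth of the strain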
Details: S. cerevisiae deletion strains, growth OD

Measured: normalized growth

C=C(C)[C@H]1CN[C@H](C(=O)O)[C@H]1CC(=O)O
inactive: locus YAL040C, strain CLN3, hits give low values 1.02 | locus YCL061C, strain MRC1 (second series), hits give low values 1 | locus YDR363W, strain ESC2, hits give low values 1.03 | locus YER002W, strain NOP16, hits give low values 1.01 | locus YMR307W, strain GAS1, hits give low values 1 | locus YNL128W, strain TEP1, hits give low values 1 | locus YNL175C, strain NOP13, hits give low values 1.02 | locus YNL197C, strain WHI3, hits give low values 1.02 | locus YNL224C, strain SQS1, hits give low values 1 | locus YOR083W, strain WHI5 (second series), hits give low values 1.03

— PubChem BioAssay AID1159580 (chemical genetic matrix, 2015)
